These results are taken from PubChem BioAssay (NCATS).

Structures are written as SMILES. Values joined by “and” are separate entries in the source; they are usually repeats but may differ in a detail not shown here. Identical values can stand only once. Results filed as inconclusive are left out. Values without a mark were called inactive. Active and inactive are the calls of the source. The call rests on the fitted dose curve; in most records, active means well fitted cell-killing curve with a large enough effect; inconclusive means small, poorly fitted or top-dose-only effect, or effect the other way; inactive means no such curve, though single readings can be large or run the other way.
Potency means the concentration at half of the fitted maximal effect.

A short description of the test: Viability qHTS for spleen associated tyrosine kinase inhibitor (SYKi) naive MV4-11 cells (AID 1963823). Further: nearly all actives have a fitted effect of over 40% in size. Particulars: MV4-11 AML viability, CellTiter-Glo luminescence, 72 h; series mostly up to 45 µM; viability (% of control): at the top concentration. An excerpt:
Department of Medicine, Hematology/Oncology
University Hospital Frankfurt, Germany.
Trials have shown promising clinical activity of the selective SYK inhibitor entospletinib in patients with high expressing HOXA9/MEIS1 acute leukemias. As the development of resistance mechanisms is a common problem in the use of targeted drugs, we performed a chemical library screen to identify drug sensitivities in SYK inhibitor resistant AML cells. […] Glucocorticoids are potent immunosuppressants which work in part by inhibiting the transcription of cytokine genes.
Described herein is a viability screen to look for activity in the SYK inhibitor naive cell line against four NCATS compound libraries (MIPE 5.0, NPC, NPACT, and Kinase) totaling 11372 compounds. Active hits were reacquired for confirmation and further secondary assay testing.
SEQUENCE No. (e.g., 1, 2, 3, etc.); […] (e.g., Cells, Incubation, Reagent, etc.); VALUE; DESCRIPTION.
1; Media; 2uL; white, solid-bottom Corning assay plate.
2; Compounds; 23nL; Echo acoustic dispenser.
3; Cell; 5uL; 500 cells per well.
4: Incubation; 72hr; 37 C, 5% CO2, 95% humidity.
5; Reagent; 3uL; CellTiter-Glo reagent (Promega).
6; Incubation; 10min; room temperature.
7; Detection; Luminescence; ViewLux plate reader (PerkinElmer).
NOTES (numbers refer to Sequence numbers above
1. Quantitative high-throughput screening (qHTS) of small molecule compounds was conducted on naive SYKi MV4-11 cell line.
2. Twenty-three nanoliter of small molecule compounds were added to each assay plates using the Echo acoustic dispenser (Beckman Coulter).
3. Cells were seeded into the assay plates at a final density of 500 cells in 5uL of media per well using the Multi-drop Combi dispenser.
4. Plates were covered with stainless steel gasketed lids and incubated for 72 hours at standard cell culture conditions.
5. Viability was assessed by adding 3uL of CellTiter-Glo detection reagent (Promega).
6. Plates were covered with gasket lids and incubated for 10 minutes at room temperature.
7. Luminescence was measured on a ViewLux plate reader (PerkinElmer).
Background: In qHTS, concentration-response curves come from the screen itself.
As to `[N-]=[N+]=N[C@]1(CO)O[C@@H](n2ccc(N)nc2=O)[C@@H](O)[C@@H]1O`, the “viability (% of control)” value is 70.1%. Still for that read-out and setting: the result for `N=C(N)c1ccc2nc(-c3cc(CC(=O)N[C@@H](CC(=O)O)C(=O)O)cc(-c4cc(S(N)(=O)=O)ccc4O)c3O)[nH]c2c1` reads 81.8%. Regarding `CN(C)c1ccc(Nc2nc(N)n(C(=O)c3c(F)cccc3F)n2)cc1`, the Potency was 3.66 µM (active). Turning to `O=C(CCN1CCN(CCO)CC1)N1c2ccccc2Sc2ccc(C(F)(F)F)cc21`, the “viability (% of control)” value was 80.9%. The same measure, in the same setting: under `COc1cc(/C=C/C(=O)O[C@@H]2C[C@@](O)(C(=O)O)C[C@@H](O)[C@@H]2O)ccc1O` stands 79.9%. As for `COc1ccc2nc3n[nH]c(C)c3c(NCCOCCO)c2c1`, the Potency is 18.4 µM (active) and 9.34 µM (active). On the same count and under the same terms, under `CC(=O)N(O)CCCCCNC(=O)CCC(=O)N(O)CCCCCNC(=O)CCC(=O)N(O)CCCCCN` stands 6.61 µM (active); under `CCOCC(O)COc1ccc(NC(=O)CC[S+](C)C)cc1` (stereo not given), “inactive”. For `CC1OC(=O)C[C@@H]2C(C(=O)O)=CO[C@@H](O[C@H]3O[C@H](CO)[C@@H](O)[C@H](O)[C@H]3O)[C@H]12` (stereo not given in full), the “viability (% of control)” value was 72.8%.

Take `CC(C)CCCC(C)CCCC(C)CCCCC(C)CCCC(C)CCCC(C)C` (stereo not given): the “viability (% of control)” value was 71.6%. Take `OCc1ccc(-c2nn(Cc3ccccc3)c3ccccc23)o1`: the Potency is 5.25 µM (active).

For `CN1C[C@@H]2C[C@H]1CN2c1cc2c(cc1F)c(=O)c(C(=O)O)cn2C1CC1`, the “viability (% of control)” value was 70.4% [at 17.3 µM]. On to `COc1cc(COC2OC(CO)C(O)C(O)C2O)cc(OC)c1O` (stereo not given), for which the “viability (% of control)” value was 80.7%. For the compound `N[C@@H](COP(=O)(O)O)C(=O)O`, the “viability (% of control)” value was 80.6% [at 17.3 µM]. Consider `Cc1c(C)n(Cc2ccccc2)c2ccc(C(=O)OCCN(C)C)cc12`, for which the Potency was 11.9 µM (active). On the same count and under the same terms, under `Oc1cccc(-c2c3nc(c(-c4cccc(O)c4)c4ccc([nH]4)c(-c4cccc(O)c4)c4nc(c(-c5cccc(O)c5)c5ccc2[nH]5)CC4)C=C3)c1` stands 16.8 µM (active); under `CN(C)CCNC(=O)c1cccn2c(=O)c3cc4ccccc4cc3nc12`, 0.299 µM (active).

On to `CCC/C=C/C(=O)O[C@H]1CC(C)(C)CC2[C@]13[C@H](O)O[C@@]21CCC2[C@@]4(C)CC[C@H](O[C@@H]5O[C@H](C(=O)O)[C@@H](O)[C@H](O[C@@H]6O[C@H](CO)[C@H](O)[C@H](O)[C@H]6O[C@@H]6O[C@@H](C)[C@H](O)[C@@H](O)[C@H]6O[C@@H]6OC[C@](O)(CO)[C@H]6O)[C@H]5O[C@@H]5O[C@H](CO)[C@H](O)[C@H](O)[C@H]5O)C(C)(C)C4CC[C@@]2(C)[C@]1(C)C[C@H]3OC(C)=O` (stereo not given in full), for which the viability (% of control) was 57.2% [at 9.25 µM].

With `CCCSc1ccc2nc(NC(=O)OC)[nH]c2c1`, the Potency is 0.668 µM (active). On the same count and under the same terms, the result for `Nc1nc(N)c2nc(-c3cccc(O)c3)c(-c3cccc(O)c3)nc2n1` reads 13 µM (active).

Regarding `NS(=O)(=O)c1ccc(C(=O)O)cc1`, the “viability (% of control)” value was 81.3%. Regarding `CCOC(=O)n1ccn(C)c1=S`, the “viability (% of control)” value is 46%. As for `O=C1c2ccccc2-c2nc3nnnn3nc21` (tested in a mixture with another compound), the Potency is 0.092 µM (active). In the case of `CCN1CCc2nc(N)oc2CC1`, the “viability (% of control)” value was 38.8%. `C=CC(=O)Nc1cc2c(Nc3ccc(F)c(Cl)c3)ncnc2cc1C#CC(C)(C)N1CCN(C)CC1`: the Potency is 0.59 µM (active).

Take `COc1cc(NC(=O)Nc2cccc(CNC(=O)O[C@H]3CCOC3)c2)ccc1-c1cnco1`: the Potency is 1.3 µM (active).

In the case of `COc1nc2ccc(Br)cc2cc1[C@@H](c1ccccc1)[C@@](O)(CCN(C)C)c1cccc2ccccc12`, the Potency was 6.51 µM (active). Regarding `NC(=O)c1ccc(F)c2c1C[C@@H](N(C1CCC1)C1CCC1)CO2`, the “viability (% of control)” value is 65.3%. `CC1=CC(=O)C(C(C)C)=C/C1=N/OC(=O)c1ccccc1C`: the Potency was 5.17 µM (active). `CC(=O)OC1CC(C(C)(C)O)OC2CCC3(C)OC4=C(C(=O)C=C5C(C)C(OC(C)=O)C6(C)C(C)OC546)C(O)C3C12C` (stereo not given): the “viability (% of control)” value is 69% [at 17.3 µM]. Consider `C=C1C(=O)O[C@@H]2/C=C(\C)CC/C=C(/C=O)[C@H](OC)[C@@H](OC(=O)C(C)C)[C@@H]12`, for which the Potency was 4.04 µM (active). Turning to `O=C(/C=C/c1ccc(O)c(O)c1)O[C@@H]1[C@@H](O)[C@H](OC2CCCCC2O)O[C@H](CO)[C@H]1O` (stereo not given in full), the “viability (% of control)” value is 86.9% [at 17.3 µM]. The same measure, in the same setting: under `CC(=O)Nc1ccc(C(=O)O)cc1` stands 92.4%; under `NC(=O)Cc1cccc(C(=O)c2ccccc2)c1N`, 47.7%.

As for `CN[C@H]1CN(c2ccc3c(=O)c(C(=O)O)cn(-c4nccs4)c3n2)C[C@@H]1OC`, the Potency is 0.605 µM (active).

As to `CC(=O)Nc1ccc(CC(=O)O)cc1`, the “viability (% of control)” value was 80.9%. As for `CN(Cc1cnc2nc(N)nc(N)c2n1)c1ccc(C(=O)N[C@@H](CCC(=O)O)C(=O)O)cc1`, the Potency is 10.6 nM (active) and 37.2 nM (active). Still for that read-out and setting: the result for `C[N+]1(CC2COC(c3ccccc3)(C3CCCCC3)O2)CCCCC1` (stereo not given) reads 13.3 µM (active).

As to `CC[N+](C)(C)c1cccc(O)c1`, the “viability (% of control)” value was 76%. On the same count and under the same terms, under `Cc1cc(CC(=O)O)n(C)c1C(=O)c1ccc(Cl)cc1` stands 71.1%.
